We go through 60 compounds from PubChem BioAssay AID1529 (NMMLSC, 2009).

Out of some 290,000 compounds screened, about 4,200 (1.4%) were called active. The sample holds actives, similar compounds and a random draw of the others, so the mix is not that of the screen.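 Rule for the calls: active = binding response more than 3 SD above or below the average of its plate-row segment, actives on both sides; inconclusive = wells at one plate position flagged as instrument error; inactive = the rest.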

Mitogen-activated protein kinase kinase kinase 3 (Homo sapiens), sequence (Q99759 whole entry, looked up): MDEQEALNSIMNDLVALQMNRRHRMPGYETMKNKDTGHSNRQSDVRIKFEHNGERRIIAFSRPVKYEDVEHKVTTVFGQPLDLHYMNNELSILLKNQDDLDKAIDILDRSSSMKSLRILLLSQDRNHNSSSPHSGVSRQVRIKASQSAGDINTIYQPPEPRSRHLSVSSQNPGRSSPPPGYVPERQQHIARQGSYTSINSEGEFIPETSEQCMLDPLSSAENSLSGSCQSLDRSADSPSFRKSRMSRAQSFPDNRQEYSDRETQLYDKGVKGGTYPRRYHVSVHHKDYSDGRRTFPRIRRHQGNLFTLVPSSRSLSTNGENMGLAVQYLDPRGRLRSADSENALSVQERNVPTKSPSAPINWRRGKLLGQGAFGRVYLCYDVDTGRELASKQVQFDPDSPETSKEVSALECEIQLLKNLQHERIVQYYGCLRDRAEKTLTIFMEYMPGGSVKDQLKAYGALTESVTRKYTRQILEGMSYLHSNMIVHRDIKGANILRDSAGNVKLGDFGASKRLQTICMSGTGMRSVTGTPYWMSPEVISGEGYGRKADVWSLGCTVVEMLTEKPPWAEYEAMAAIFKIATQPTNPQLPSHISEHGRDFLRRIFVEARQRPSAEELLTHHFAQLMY

This assay has as its target Mitogen-activated protein kinase kinase kinase 3 (Homo sapiens) (UniProt Q99759). The assay can be described thus: compounds raising or lowering MEK5 association with MEKK3 PB1 – biochemical, wildtype MEKK3, multiplex bead flow cytometry, Alexa488-MEK5, primary screen (AID 1529).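 Note: Alexa488 bead fluorescence after subtracting the streptavidin-only scavenger bead signal.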 Conditions: bead-based flow cytometry, Alexa488-MEK5 binding to MEKK3; at 10 µM; actives lie on both sides; 0 = blocked by unlabeled MEK5, 100 = vehicle. On the technique in general: Flow cytometry measures light scatter and fluorescence of single cells or particles in a stream.
For `CC1(c2ccc3ccccc3c2)NC(=O)NC1=O` (stereo not given), the binding response (% of control) is 106% (inactive).

As to `Cc1ccc(SCC(=O)Nc2ccc3c(c2)OCCO3)cc1`, the binding response (% of control) was 127% (inactive).

With `Cn1nccc1C(=O)NC1CCCc2c1cnn2-c1ccccc1F` (stereo not given), the binding response (% of control) was 101% (inactive).

`O=C(O)CCCN1C(=O)c2ccccc2Sc2ncccc21`: the binding response (% of control) is 107% (inactive).

As for `O=C(CN1CCN(Cc2ccccc2)CC1)Nc1ccc(F)c(F)c1`, the binding response (% of control) is 104% (inactive).

Take `Cc1cc(=O)n2nc(N3CCCC(C(=O)NCc4ccc(Cl)cc4)C3)sc2n1` (stereo not given): the binding response (% of control) is 99% (inactive).

For the compound `Cc1ccc(CC2CC(=O)N(c3cc(C)ccc3C)C2=O)cc1` (stereo not given), the binding response (% of control) was 101% (inactive).

As for `Cc1cccn2c(=O)c(/C=C3\SC(=S)N(CC(C)C)C3=O)c(NCCCOC(C)C)nc12`, the binding response (% of control) is 66% (inactive).

`COc1ccc(CNC(=O)c2nnn(CC(=O)Nc3cc(C)cc(C)c3)c2N)cc1`: the binding response (% of control) is 100% (inactive).

Regarding `Cn1c(SCC(=O)N2CCCC2)nnc1-c1ccc2c(c1)OCO2`, the binding response (% of control) is 100% (inactive).

Regarding `CCc1ccc(NC(=O)COC(=O)c2cccs2)cc1`, the binding response (% of control) was 101% (inactive).

Turning to `CC(C)Oc1ccc(CCC(=O)NNC(=S)NCc2ccccc2)cc1`, the binding response (% of control) was 95% (inactive).

For the compound `C=C(C)CNC(=O)c1ccc(OC2CCN(C(=O)COC)CC2)cc1`, the binding response (% of control) is 105% (inactive).

As for `COc1cccc(NC(=O)CN(C)C(=O)/C=C/c2cc(OC)ccc2OC)c1`, the binding response (% of control) was 151% (active).

Regarding `CCc1nnc(NC(=O)CCN(c2ccc(C)cc2)S(=O)(=O)c2ccccc2)s1`, the binding response (% of control) is 108% (inactive).

Regarding `CN(c1ccc(C(=O)NCCC2=CCCCC2)cc1)S(C)(=O)=O`, the binding response (% of control) was 100% (inactive).

`C=CCC1(C(=O)N(C)Cc2ccccc2)CCN(C(=O)OC(C)(C)C)CC1`: the binding response (% of control) is 97% (inactive).

As for `Cc1ccc(S(=O)(=O)/N=S(\C)C(C)C)cc1` (stereo not given), the binding response (% of control) was 2% [inhibitor] (active).

As for `O=S(=O)(c1ccccc1)c1nc(Cc2ccccc2)oc1N1CCOCC1`, the binding response (% of control) is 98% (inactive).

`CCNC(=O)CSc1nc(-c2ccccc2)cs1`: the binding response (% of control) was 132% (active).

On to `Cc1cc(N2CCOCC2)nc2ccc(NC(=S)N3CCN(Cc4ccccc4)CC3)cc12`, for which the binding response (% of control) is 92% (inactive).

As for `CCNc1ccc(C(=O)OCC(=O)N2c3ccccc3NC(=O)C2(C)C)cc1[N+](=O)[O-]`, the binding response (% of control) is 99% (inactive).

Regarding `O=C(CCS(=O)(=O)c1ccc(Br)cc1)NCCc1ccc(Cl)cc1`, the binding response (% of control) is 105% (inactive).

For `Cc1ccc(NC(=O)COc2ccc(/C=C3/NC(=O)NC3=O)cc2)cc1`, the binding response (% of control) is 99% (inactive).

As for `O=C(COC(=O)CNC(=O)c1ccco1)Nc1ccc(F)cc1`, the binding response (% of control) is 65% [inhibitor] (active).

In the case of `COc1ccc(C)cc1NC(=O)CN(C)S(=O)(=O)c1ccc2c(c1)n(C)c(=O)c(=O)n2C`, the binding response (% of control) is 101% (inactive).

For `O=C(O)c1ccc(NC(=O)c2ccc(COc3ccc(Cl)cc3)o2)cc1`, the binding response (% of control) is 103% (inactive).

Take `CC(C)(C)n1nc(Cc2cccc3ccccc23)c(C#N)c1N`: the binding response (% of control) was 101% (inactive).

`Cc1ccc(-c2nnc(CN3CCN(C)CC3)o2)cc1`: the binding response (% of control) was 112% (inactive).

Take `Cc1c(S(=O)(=O)NCc2ccccc2)c(=O)n(C)c(=O)n1C`: the binding response (% of control) is 131% (active).

Consider `Cc1ccc(-n2nc(C)c(/C=N/NC(=O)c3cccs3)c2Cl)cc1`, for which the binding response (% of control) was 106% (inactive).

Consider `COc1ccc(C(=O)NCc2nnc(SCC(=O)Nc3cccc(OC)c3)o2)cc1`, for which the binding response (% of control) was 102% (inactive).

For `COc1cc(CNCc2ccc3c(c2)OCO3)c([N+](=O)[O-])cc1OC`, the binding response (% of control) was 95% (inactive).

Consider `Cc1nc2cc(S(=O)(=O)C(F)(F)F)ccc2s1`, for which the binding response (% of control) is 129% (active).

For `Cc1ccccc1Cn1c(=O)[nH]c2ccccc21`, the binding response (% of control) is 52% (inactive).

Turning to `Cc1cc(OCCOc2cccc3cccnc23)c(C)cc1Cl`, the binding response (% of control) is 101% (inactive).

On to `C=CCn1c(C2CC(=O)N(c3ccc(C)cc3)C2)nc2ccccc21` (stereo not given), for which the binding response (% of control) was 96% (inactive).

`COc1ccc(N2CCN(Cc3nnc(-c4ccccc4)o3)CC2)cc1`: the binding response (% of control) is 139% (active).

In the case of `COc1ccc(C#Cc2c(-c3ccc(OC)cc3)oc3ccc(-c4ccc5c(c4)OCO5)cc23)cc1`, the binding response (% of control) was 95% (inactive).

With `COc1cccc(CNS(=O)(=O)c2ccc3c(c2)N(C(C)=O)CCS3)c1`, the binding response (% of control) was 93% (inactive).

For the compound `Cc1cc(C)nc(-n2nc(C)cc2NC(=O)c2ccc(F)cc2F)n1`, the binding response (% of control) was 105% (inactive).

As for `O=S(=O)(Nc1ccccc1Br)c1cccs1`, the binding response (% of control) was 100% (inactive).

Regarding `COc1cc(-c2nnc(Cn3cc(C(F)(F)F)ccc3=O)o2)cc(OC)c1OC`, the binding response (% of control) was 2% [inhibitor] (active).

With `COc1cccc(C(C(=O)NC2CCCC2)N(C(=O)c2ccco2)c2cccc(C(C)=O)c2)c1OC` (stereo not given), the binding response (% of control) is 98% (inactive).

Regarding `CCOC(=O)c1cc(S(=O)(=O)NCCc2ccc(OC)c(OC)c2)cn1C`, the binding response (% of control) is 100% (inactive).

`COC(=O)C1(CCSC)NC(c2ccc(OC)cc2OC)C2C(=O)N(c3cccc(C(C)=O)c3)C(=O)C21` (stereo not given): the binding response (% of control) was 101% (inactive).

On to `COc1cc2c(cc1OC)CN(C(=O)c1cc(S(=O)(=O)N3CCCCC3)ccc1Cl)CC2`, for which the binding response (% of control) was 101% (inactive).

Consider `CCOc1ccc(NC(=O)Nc2cc(C)on2)cc1`, for which the binding response (% of control) was 102% (inactive).

For `CC1=NN(C(=O)CCc2ccccc2O)C(O)(C(F)(F)F)C1` (stereo not given), the binding response (% of control) is 90% (inactive).

Turning to `Cc1cc(=O)oc2cc(OCC(=O)N3CCN(c4ccc(F)cc4)CC3)c(Cl)cc12`, the binding response (% of control) was 101% (inactive).

On to `Cc1ncc(CC(=O)n2cc(C(=O)c3cc(Cl)ccc3O)cn2)s1`, for which the binding response (% of control) was 109% (inactive).

Turning to `CCn1c(SCC(=O)NC2CCCC2)nnc1-c1ccoc1C`, the binding response (% of control) was 98% (inactive).

As for `Cc1cc(/C=C2/C(=N)N3C(=NC2=O)SN=C3S(C)(=O)=O)c(C)n1-c1ccccc1`, the binding response (% of control) was 96% (inactive).

`O=C(CCNS(=O)(=O)c1cccs1)N1CCN(c2ccc(F)cc2)CC1`: the binding response (% of control) was 102% (inactive).

In the case of `CCOc1cccc(OCCCOc2cccc3cccnc23)c1`, the binding response (% of control) is 143% (active).

In the case of `Cc1cnc(NC(=O)CSc2nnc(C)s2)s1`, the binding response (% of control) was 100% (inactive).

For the compound `O=C(O)CSc1nnc(-c2ccc3c(c2)OCO3)n1-c1ccccc1`, the binding response (% of control) was 103% (inactive).

With `CC(C)CC(=O)Nc1ccc(Cc2ccncc2)cc1`, the binding response (% of control) is 104% (inactive).

With `O=C(NCc1ccccc1Cl)NC(=O)c1csc([N+](=O)[O-])c1`, the binding response (% of control) is 0% [inhibitor] (active).

With `CC1(C)C2CC[C@]3(C)C(CC=C4[C@@H]5C[C@@](C)(CO)CC[C@]5(C(=O)O)CC[C@]43C)[C@@]2(C)CC[C@@H]1O` (stereo not given in full), the binding response (% of control) was 105% (inactive).
